Screens deposited in PubChem by National Center for Advancing Translational Sciences (NCATS).
GLS inh = blocks human kidney-isoform glutaminase activity. GLS enzymatic activity, qHTS titration. Potency, µM (top dose mostly 45.5 µM), most hits filed as inhibitors. actives 0.21% (n = 410,000). AID 624170
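hKGA; 45 mM KH2PO4 pH 8.2 + 0.02% Tween-20; cpd via pin tool; 1 mM Gln soln; GluOx/HRP/Amplex Red; RT 30 min; fluor. t0 & final.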
HP1b chromo inh = HP1-beta chromodomain-methylated histone interaction inhibition; Potency, µM (highest dose often 114 µM), actives largely listed as inhibitors; AlphaScreen HP1-beta / biotin-H3K9me3 peptide binding; AID 540317; actives 0.56% (n = 390,000); also: nearly all actives have a fitted effect of over 70% in size
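Compound inhibition of the preformed complex between 50 nM HP1-beta and 50 nM biotinylated H3K9me3 peptide was read by AlphaScreen. Buffer was PBS pH 7.4 with 0.01% Tween-20. Incubations ran 30 min at room temperature, with 10 ug/mL donor/acceptor beads.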
BAZ2B inh = blocks human BAZ2B; Potency, µM (top dose mostly 114 µM), most hits filed as inhibitors; actives 4.4% (n = 360,000); AlphaScreen BAZ2B-H3K14Ac peptide displacement; Q9UIF8; also: nearly all actives have a fitted effect of over 60% in size
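BAZ2B 50 nM plus b-H3(5-23)K14Ac 50 nM, PBS pH 7.4/0.01% Tween-20, 30 min RT; compound added (max 110 uM), 30 min RT; streptavidin donor/Ni-chelate acceptor beads 10 ug/mL final, 20 min dark; AlphaScreen read.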
G9a inh = G9a (human) methyltransferase inhibition; actives 8.8% (n = 350,000); AID 504332; Q96KQ7; Potency, µM (doses to about 102 µM), usual class: inhibitors; G9a H3K9 monomethylation, AlphaScreen, 2 h; also: nearly all actives have a fitted effect of over 75% in size
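AlphaScreen read-out: biotin-H3K9 peptide (500 nM) methylation by 20 nM enzyme with 20 uM SAM, 2 h at room temperature after 15 min compound preincubation; anti-monomethyl H3K9 antibody plus donor/acceptor beads, 10 min dark.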
JMJD2A Tudor = JMJD2A Tudor domain (human) inhibition; O75164; AlphaScreen JMJD2A-Tudor / H3K4me3 peptide binding; Potency, µM (highest dose often 114 µM), usual class: inhibitors; actives 4.4% (n = 390,000); AID 504339; also: nearly all actives have a fitted effect of over 50% in size
L3MBTL1 block = inhibitors of human L3MBTL1. Potency, µM (series often up to 57.1 µM), actives largely listed as inhibitors. AlphaScreen L3MBTL1–H3K9me1 peptide binding. actives 0.66% (n = 230,000). AID 485360; also: nearly all actives have a fitted effect of over 60% in size
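Read-out is AlphaScreen signal from streptavidin donor and nickel chelate acceptor beads (10 ug/mL final each) bridging L3MBTL1 (50 nM) and biotinylated K9-monomethylated H3(1-15) peptide (75 nM), after 30 min compound exposure at room temperature.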
A number is an active result; 0 = inactive; ? = inconclusive; - = no result shown; [ ] = another dose, or the depositor's remark. Only some compounds are listed: those with a hit (about 10% of all), similar ones and a draw of the others. Calls follow the shape of the dose curve; as a rule, active = well fitted curve in the direction sought with a large enough effect; inconclusive = small, poorly fitted or top-dose-only effect, or another doubt; inactive = no such curve, though single readings can be large; an effect the other way counts as inactive or inconclusive.

SMILES | GLS inh | HP1b chromo inh | BAZ2B inh | G9a inh | JMJD2A Tudor | L3MBTL1 block
COc1cc(CNC2CCCCC2OC)cc(OC)c1OC (configuration not stated) | 0 | ? | ? | 11µM | ? | 0
O=C(NCc1ccccc1)/C(=C\c1ccc([N+](=O)[O-])cc1)NC(=O)c1ccco1 | 0 | 0 | 0 | 0 | 0 | -
COCCSc1ccccc1C(=O)Nc1ccccc1C(C)C | 0 | 0 | 0 | 5µM | 0 | 0
COc1cc(C(c2nnnn2C2CCCC2)N2CCN(C)CC2)cc(OC)c1OC (configuration not stated) | 0 | 0 | ? | 0 | 0 | -
Cc1ccc(CC(=O)NCCCc2ccccc2)cc1 | 0 | 0 | 0 | 0 | 0 | -
Cn1c(SCc2nc3ccccc3s2)nnc1-c1cccs1 | 0 | 0 | 0 | 45µM | 0 | 0
N#Cc1ccccc1S(=O)(=O)N1CCN(CC(O)COc2ccccc2F)CC1 (configuration not stated) | 0 | ? | 28µM | 2.2µM | 3.2µM | -
c1ccc(Cn2nnnc2C(c2ccccc2)N2CCN(c3nc4ccccc4s3)CC2)cc1 (configuration not stated) | 0 | 0 | - | 0 | 0 | 0
Cc1cc(C(=O)CSc2nnnn2-c2ccccc2)c(C)n1CCc1ccccc1 | 0 | 0 | 0 | 0 | 0 | -
CCNC(=S)/C(=C(/[O-])c1ccc([N+](=O)[O-])cc1)[n+]1ccccc1 | 0 | 0 | 0 | - | 0 | 0
O=C(CNC(=O)C1CCCCC1)OCc1ccccc1 | - | 0 | - | - | 0 | -
COc1ccc(N2CSC3=C(C#N)C(c4cccc(OC)c4OC)CC(=O)N3C2)cc1 (configuration not stated) | 0 | ? | ? | 2µM | 20µM | -
COc1cccc(C(=O)NCCS(=O)(=O)NCc2cccnc2)c1 | 0 | 0 | 0 | 50.1µM | 0 | 0
COc1ccc(N(CC(=O)NCCc2ccccc2)S(=O)(=O)c2ccccc2)c(OC)c1 | 0 | 0 | 0 | 0 | 0 | -
CCOc1ccccc1NC(=O)Cn1c(=O)n(-c2ccc(Cl)cc2)c(=O)c2oc3ccccc3c21 | 0 | 0 | 0 | 0 | 0 | -
COc1ccc(C(=O)N[C@H](C(=O)Nc2ccc(S(=O)(=O)N3CCOCC3)cc2)C(C)C)cc1 | 0 | 0 | 0 | 0 | 0[11.4 µM] | -
C=CCNc1sc(C(=O)c2cccs2)c(N)c1C#N | 0 | 0 | 0 | 13µM | 0 | 0[11.4 µM]
CCc1ccc(N2CC(c3nnc(NC(=O)c4ccco4)s3)CC2=O)cc1 (configuration not stated) | 0 | 0 | 0 | 14µM | 0 | -
O=C(O)CN1CCc2ccccc2C1 | ? | 0 | 0 | ? | 28µM | 0
COc1ccc(NCc2ccc3c(c2)OCO3)cc1Cl | 0 | ? | 40µM | ? | 45µM | 0
CS(=O)(=O)Nc1cccc(-c2nccc(Nc3ccc(F)cc3)n2)c1 | - | - | - | 0[0.501 µM] | - | -
CC(=O)c1cccc(NC(=O)CCc2c(C)nc3nc(CN)nn3c2C)c1 | 0 | 0 | 50µM | 16µM | ? | -
CC(=O)N1N=C(c2ccc([N+](=O)[O-])cc2)CC1c1ccccc1Cl (configuration not stated) | 0 | ? | ? | 50.1µM | ? | 0
COc1ccc(N2CCN(C(=O)CSc3ccccc3N)CC2)cc1 | 0 | 0 | 0 | ? | 0 | 0
Cc1ccc(C2C3=C(CC(C)(C)CC3=O)NC3=C2C(=O)c2ccccc23)cc1 (configuration not stated) | 0 | ? | 32µM | 14µM | 50µM | ?
SMILES | GLS inh | HP1b chromo inh | BAZ2B inh | G9a inh | JMJD2A Tudor | L3MBTL1 block
CCN(CC)S(=O)(=O)c1ccc(N2CCOCC2)c(NC(=O)c2cc(C)cc(C)c2)c1 | 0 | 0 | 0 | 0 | 0 | 0
COc1ccc(N2C(=O)c3ccccc3C2=O)cc1 | 0 | 0 | 0 | 0[12.7 µM] | 0 | 0
O=S(=O)(CC(CN1CCCCC1)N1CCCCC1)c1ccccc1 (configuration not stated) | 0 | 0 | 0 | 0 | 0 | 0
CCN(CC)C(=O)CSc1nc(-c2ccccc2)cc(-c2ccc(OC)cc2)c1C#N | 0 | 0 | 0 | 0 | 0 | -
COc1ccc(N/N=C/c2c(C(=O)O)ccc3ccccc23)cc1 | 0 | 0 | 0 | 0[12.7 µM] | 0 | -
COCCCNc1nc2nonc2nc1N1CCN(C2CCCC2)CC1 | 0 | 0 | 0 | 0 | 0 | 0
COc1ccccc1-n1cnnc1SCc1csc(-c2ccccc2)n1 | 0 | 0 | 0 | 0 | 0 | -
Oc1ccccc1-c1n[nH]c(=S)n1Cc1ccco1 | 0 | 0 | 0 | ? | 5.6µM | -
Cn1cc(C(=O)c2ccccc2)cc1-c1nc2ccccc2n1C | 0 | 0 | 0 | 50.1µM | 0 | 0
CCc1ccc(/C(C)=N\Nc2ccc([N+](=O)[O-])cc2)cc1 | 0 | 0 | 0 | 0[0.501 µM] | 0 | 0
CN(O)/C=C/C(=O)c1ccc(Br)cc1 | 0 | 0 | 0 | 20µM | 50µM | 0
COc1cccc(-c2cn3c(n2)sc2cc(C(=O)NCc4ccccc4F)ccc23)c1 | 0 | 0 | 0 | 0 | 0 | -
CCn1ccnc1C(O)c1ccc(N(C)C)cc1 (configuration not stated) | 0 | 0 | ? | 32µM | ? | 0
CCNc1ncc2nc(-c3cn(C)c4ccccc34)c(=O)n(Cc3ccc(F)cc3)c2n1 | - | - | - | 0[0.501 µM] | - | -
c1cncc(N=c2scc(-c3cccc4ccccc34)n2CCCn2ccnc2)c1 | 0 | ? | 10µM | ? | 35µM | ?
COc1ccc(-c2csc(Nc3ccc(S(N)(=O)=O)cc3)n2)cc1OC | 0 | 0 | ? | ? | ? | -
CCCN1CCC(=O)N(C(CSc2ccc(Br)cc2)c2ccccc2)CC1 (configuration not stated) | - | 0 | - | - | 0 | -
CCOC(=O)c1ccc(S(=O)(=O)NCCN(CC)CC)cc1 | 0 | 0 | 0 | ? | 0 | 0
COC(=O)c1sccc1N/C=C(\C#N)S(=O)(=O)C(C)(C)C | 0 | 0 | 0 | 0 | 79.4µM | 0
NC(=O)c1c(NC(=O)c2noc3c2CCCC3)sc2c1CCCC2 | 0 | ? | 0 | 1.8µM | 79µM | -
COc1ccc(OC)c(NC2=C(Cl)C(=O)N(Cc3ccccc3)C2=O)c1 | 0 | ? | 22µM | 0 | 14µM | ?
O=c1nc(Nc2cccc(Cl)c2)oc2cc(Cl)oc(=O)c12 | 0 | 0 | ? | 50µM | 0 | 0
COC(=O)c1ccccc1NC(=O)Cn1cc(S(=O)(=O)Cc2ccccc2F)c2ccccc21 | 0 | 0 | ? | 0 | 0 | -
CCOc1ccc(CCNC(=O)CCc2c(C)nc3c4c(C)cc(C)nc4nn3c2C)cc1 | 0 | 0 | 0 | 0 | 0 | -
CCc1ccccc1N(C)S(=O)(=O)c1ccc2[nH]cc(C(=O)O)c(=O)c2c1 | 0 | 0 | ? | 45µM | 0 | 0
COC(=O)c1nc(N)sc1-c1ccccc1 | 0 | 0 | 0 | 0 | 0[11.4 µM] | 0
CN(CC(=O)Nc1ccc(F)cc1)CC(=O)N1CCc2ccccc21 | 0 | 0 | 0 | 56.2µM | 0 | 0
Cc1ccc(S(=O)(=O)CCN2CCC(n3cccc3)CC2)cc1 | 0 | 0 | 40µM | - | 0 | 0
